From PubChem BioAssay (EPA / NIEHS)
Records with an inconclusive call do not appear. Calls of active or inactive are those of the source. The calls were made as follows, unless noted: active = hit-call score of the fitted dose curve at least 0.9, where 1 is the maximum; inactive = score below 0.9.

Columns and labels:
[1] = CCTE_Shafer_MEA_dev_AB: CCTE's Alamar Blue Assay for Cytotoxicity in the Neural Network Formation Assay, Shafer Lab (AID 2284083; active = hit-call score of the fitted dose curve at least 0.9, where 1 is the maximum;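 also: twelve days of exposure from plating with re-dosing on DIV 5 and 9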)
In short: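 Primary rat cortical neurons on PEI-coated 48-well MEA plates, 1.5 x 10^5 cells/well in laminin drop; compound exposure from day 0 of plating for twelve days, renewed at medium changes on DIV 5 and 9. Viability read as resazurin reduction by fluorescence, relative to DMSO.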

[2] = CCTE_Shafer_MEA_dev_mutual_information_norm: CCTE's Neural Network Formation Assay for Mutual Information Normalization, Shafer Lab (AID 2284091);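 as to AC50: mutual information between electrodes summarised as area under curve across four recording days; potency is for a decrease in mutual information relative to DMSO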
In short: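 Developing rat cortical networks on 16-electrode MEA wells are treated throughout formation (DIV 0–12). Shared electrode information is recorded four times, converted to area-under-curve, and fitted for decreases against DMSO vehicle.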

[3] = CCTE_Shafer_MEA_dev_correlation_coefficient_mean: CCTE's Neural Network Formation Assay for Mean Correlation Coefficient, Shafer Lab (AID 2284093);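 as to AC50: well mean pairwise spike train correlation integrated as AUC over recording days 5 to 12; potency fitted for loss of correlation relative to DMSO vehicle wells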
In short: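 Spontaneous activity recorded on days 5, 7, 9 and 12 post-plating; pairwise spike correlations are averaged across active electrodes and collapsed to an area-under-curve. Rat cortical cultures are dosed from plating through 12 days, with compound renewed at media changes.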

[4] = CCTE_Shafer_MEA_dev_LDH: CCTE's Lactate Dehydrogenase Assay for Cytotoxicity in the Neural Network Formation Assay, Shafer Lab (AID 2284068; active = hit-call score of the fitted dose curve at least 0.9, where 1 is the maximum;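 also: exposure for twelve days from plating with re-dosing on DIV 5 and 9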)
In short: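 Primary rat cortical neurons were plated on PEI/laminin MEA plates and exposed from day 0 for twelve days, with compound renewed at DIV 5 and 9. Cytotoxicity was determined by spectrophotometric LDH assay relative to DMSO.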

[5] = UKN2_HCS_IMR90_neural_migration: University of Konstanz (UKN) Leist Lab Neural Crest Cell Migration Assay in human induced IMR90 Pluripotent Stem Cells (UKN2) (AID 2284204); conditions: actives raise or lower the signal
In short: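 Migration of human IMR90-derived neural crest cells into a stopper-defined gap is imaged after 24 h chemical treatment. Activity is fitted bidirectionally relative to DMSO.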

[6] = IUF_NPC1b_proliferation_BrdU_72hr: Leibniz Research Institute for Environmental Medicine (IUF) 72-hour Neural Progenitor Cell Bromodeoxyuridine (BrdU) Proliferation Assay (NPC1b) (AID 2284207)
In short: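 Proliferation of primary human neural progenitor cells: 72 h compound treatment at 37C, 5% CO2, pH 7.2-7.6, in EGF/FGF-containing medium. Readout is BrdU uptake (last 16 h) by chemiluminescent ELISA, normalised to DMSO.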

[7] = IUF_NPC1a_proliferation_area_72hr: Leibniz Research Institute for Environmental Medicine (IUF) 72-hour Neural Progenitor Cell Proliferation Area Assay (NPC1a) (AID 2284208)
In short: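 Spheres of 0.3 mm are plated singly in growth-factor medium and exposed from day 0. After three days at 37C and 5% CO2, sphere area is measured by phase contrast imaging, with activity referenced to DMSO.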

[8] = IUF_NPC1_viability_72hr: Viability Assessment at 72 hours in the Leibniz Research Institute for Environmental Medicine (IUF) Neural Progenitor Cell Proliferation Assay (NPC1) (AID 2284209)
In short: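 hNPC spheres, 1/well, EGF+FGF medium, 37C/5% CO2; dosed day 0, 72 h, no re-dosing. Resazurin reduction (alamar blue) fluorescence; DMSO = negative control/baseline; growth-factor-free wells as positive control.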

[9] = CCTE_Mundy_HCI_Cortical_Synap_Neur_Matur_NeuriteSpotCountPerNeuriteLength: CCTE's Synaptogenesis and Neurite Maturation Assay in rat cortical cells for Neurite Spot Count per Neurite Length, Mundy Lab (AID 2284210)
In short: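 Primary rat cortical neurons, compound exposure DIV 7–12, 288.33 h endpoint. Hoechst, anti-MAP2 and anti-synaptophysin labelling; neurite-associated puncta per neurite length scored by automated imaging relative to DMSO controls.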

[10] = CCTE_Mundy_HCI_Cortical_Synap_Neur_Matur_BPCount: CCTE's Synaptogenesis and Neurite Maturation Assay in rat cortical cells for Branch Point Count, Mundy Lab (AID 2284211)
In short: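 Rat primary cortical cultures, AraC added DIV 5; chemicals dosed DIV 7 through DIV 12. Fixed cells stained for MAP2, synaptophysin and Hoechst; neurite branch points counted by automated high-content imaging, fitted relative to DMSO.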

[11] = CCTE_Mundy_HCI_Cortical_NOG_NeuriteCount: CCTE's Neurite Outgrowth Assay in rat cortical cells for Neurite Count, Mundy Lab (AID 2284212);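 also: cells fixed about two days after chemical exposure began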
In short: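 Neurite number per cell from high-content imaging of betaIII-tubulin immunostaining, with Hoechst nuclear counterstain.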

[12] = CCTE_Mundy_HCI_Cortical_NOG_NeuriteLength: CCTE's Neurite Outgrowth Assay in rat cortical cells for Neurite Length, Mundy Lab (AID 2284213);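 also: neurites imaged about 48 to 50 h after chemical exposure began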
In short: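 Neurite length was read by high-content imaging of βIII-tubulin-labelled neurites in rat primary cortical cultures. Activity was fitted relative to DMSO.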

[13] = CCTE_Mundy_HCI_Cortical_Synap_Neur_Matur_NeuriteLength: CCTE's Synaptogenesis and Neurite Maturation Assay in rat cortical cells for Neurite Length, Mundy Lab (AID 2284214)
In short: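 Rat cortical neurons, AraC at DIV 5; compound + media change DIV 7, end DIV 12 (288.33 h). Fix, MAP2/synaptophysin/Hoechst immunostain, automated HCI of neurite length vs DMSO.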

[14] = CCTE_Mundy_HCI_Cortical_Synap_Neur_Matur_NeuriteSpotCountPerNeuron: CCTE's Synaptogenesis and Neurite Maturation Assay in rat cortical cells for Neurite Spot Count per Neuron Count, Mundy Lab (AID 2284215)
In short: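 Rat cortical primary cultures; AraC DIV 5 to arrest glia; dosing + media change DIV 7; fixed DIV 12. Anti-MAP2/anti-synaptophysin, Hoechst nuclei; HCI puncta count per neuron, positive fitting direction vs DMSO.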

In the case of O=C(F)C(F)(F)C(F)(F)C(F)(F)C(=O)F, the outcome [1] was “inactive”, the outcome [2] was “inactive” and the outcome [3] was “inactive”.

In the case of O=C(C=C(O)C(F)(F)F)C(F)(F)F, the outcome [4] was “inactive”, the outcome [2] was “inactive” and the outcome [3] was “inactive”.

In the case of CC(C)c1c(C(=O)Nc2ccccc2)c(-c2ccccc2)c(-c2ccc(F)cc2)n1CC[C@@H](O)C[C@@H](O)CC(=O)O, the AC50 [4] was 1.48 nM (active), the AC50 [1] was 25.8 nM (active) and the AC50 [2] was 7.93 nM (active). For the same compound, the AC50 [3] was 8.05 nM (active), the outcome [5] was “inactive” and the AC50 [6] was 1700 nM (active). For the same compound, the outcome [7] was “inactive”, the outcome [8] was “inactive” and the AC50 [9] was 6940 nM (active). The AC50 [10] was 779 nM (active), the AC50 [11] was 158 nM (active) and the AC50 [12] was 145 nM (active). For the same compound, the AC50 [13] was 2820 nM (active) and the AC50 [14] was 3050 nM (active).

For O=C(F)C(F)(F)C(F)(F)C(F)(F)C(F)F, the outcome [1] was “inactive”, the outcome [2] was “inactive” and the outcome [3] was “inactive”.

For FC(F)=C(F)C(F)(F)C(F)(F)C(F)(F)C(F)F, the outcome [2] was “inactive” and the outcome [3] was “inactive”.

For O=P(O)(O)CCC(F)(F)C(F)(F)C(F)(F)C(F)(F)C(F)(F)C(F)(F)F, the outcome [4] was “inactive”, the outcome [1] was “inactive” and the outcome [2] was “inactive”. For the same compound, the outcome [3] was “inactive”.
